Measurements: ChEMBL document CHEMBL3988442, “University of Dundee, Small-Polar-MMV Screening Library” (2021)
For some assays here: Potency and affinity values are given separately.

Key:
Parameters in all cases: scale not given: direction of the effect not stated beside the values
[1] = target: Protein translocase subunit SecA (Escherichia coli (strain K12)) (UniProt P10408); test: Assay to Identify E. coli SecA ATPase Inhibitors; assay type: functional; conditions: 30 µM
[2] = target: T1, Ubiquitin-activating enzyme e1, putative (Leishmania donovani (strain BPK282A1)) (UniProt E9BSI1); test: Leishmania donovani Ubiquitin Activating Enzyme (LdE1); assay type: functional; conditions: 30 µM
T1 sequence (whole entry): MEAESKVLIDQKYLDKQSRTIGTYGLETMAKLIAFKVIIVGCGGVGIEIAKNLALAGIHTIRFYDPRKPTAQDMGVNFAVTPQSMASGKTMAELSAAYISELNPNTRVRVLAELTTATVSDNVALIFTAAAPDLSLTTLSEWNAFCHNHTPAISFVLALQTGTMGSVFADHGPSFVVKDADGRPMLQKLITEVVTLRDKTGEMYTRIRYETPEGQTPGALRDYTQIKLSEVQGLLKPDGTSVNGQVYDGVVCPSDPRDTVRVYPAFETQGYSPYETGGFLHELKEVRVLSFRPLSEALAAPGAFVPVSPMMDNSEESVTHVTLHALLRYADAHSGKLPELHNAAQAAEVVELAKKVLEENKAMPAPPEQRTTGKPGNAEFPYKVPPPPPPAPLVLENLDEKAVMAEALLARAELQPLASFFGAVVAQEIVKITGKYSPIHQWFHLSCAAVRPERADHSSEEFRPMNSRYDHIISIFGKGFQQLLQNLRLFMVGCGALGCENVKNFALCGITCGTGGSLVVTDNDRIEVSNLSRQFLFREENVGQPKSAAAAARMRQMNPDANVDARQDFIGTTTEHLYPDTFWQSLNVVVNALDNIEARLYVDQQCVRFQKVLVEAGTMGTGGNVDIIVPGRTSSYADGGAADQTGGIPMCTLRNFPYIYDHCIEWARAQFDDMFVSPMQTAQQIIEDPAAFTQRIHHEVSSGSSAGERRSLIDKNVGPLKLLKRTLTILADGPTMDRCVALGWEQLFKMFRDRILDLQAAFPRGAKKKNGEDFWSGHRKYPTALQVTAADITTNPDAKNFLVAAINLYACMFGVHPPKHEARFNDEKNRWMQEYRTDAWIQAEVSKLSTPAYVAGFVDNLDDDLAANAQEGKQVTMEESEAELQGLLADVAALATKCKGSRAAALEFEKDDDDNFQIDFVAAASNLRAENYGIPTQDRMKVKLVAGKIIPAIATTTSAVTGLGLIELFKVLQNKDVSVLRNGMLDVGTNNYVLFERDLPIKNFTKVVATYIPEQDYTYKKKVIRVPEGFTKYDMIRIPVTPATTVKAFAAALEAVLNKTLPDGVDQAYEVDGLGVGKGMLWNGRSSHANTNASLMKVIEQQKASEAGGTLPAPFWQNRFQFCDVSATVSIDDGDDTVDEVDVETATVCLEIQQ

[3] = target: AMP-activated protein kinase, AMPK (Homo sapiens) (UniProt P54646+O43741+P54619+Q9UGJ0+Q9Y478+Q13131+Q9UGI9); test: AMP-dependent Kinase enzyme assay. An in vitro enzyme assay that detects ADP turnover that is directly proportional to AMPK activity. This uses naive AMPK that is activated during the assay with MK-8722; assay type: functional; conditions: 30 µM
[4] = target: Sialic acid-binding Ig-like lectin 9 (Homo sapiens) (UniProt Q9Y336); test: Hs-Siglec9 ALPHAscreen SOP 20170721; conditions: 10 µM
Sequence of Sialic acid-binding Ig-like lectin 9 (Homo sapiens) (Q9Y336 whole entry): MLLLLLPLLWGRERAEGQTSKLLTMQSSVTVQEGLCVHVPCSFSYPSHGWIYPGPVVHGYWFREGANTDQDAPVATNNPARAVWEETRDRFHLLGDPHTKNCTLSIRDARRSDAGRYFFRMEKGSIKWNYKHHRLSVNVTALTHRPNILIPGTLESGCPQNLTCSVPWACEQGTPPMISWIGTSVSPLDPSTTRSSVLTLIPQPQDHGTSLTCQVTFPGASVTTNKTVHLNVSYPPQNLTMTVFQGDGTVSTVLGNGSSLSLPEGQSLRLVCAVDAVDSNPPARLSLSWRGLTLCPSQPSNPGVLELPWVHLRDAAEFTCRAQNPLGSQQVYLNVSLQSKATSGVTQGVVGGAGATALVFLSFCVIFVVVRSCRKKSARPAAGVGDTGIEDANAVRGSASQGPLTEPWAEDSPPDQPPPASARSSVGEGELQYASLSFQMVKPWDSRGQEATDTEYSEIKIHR

[5] = test system: Trypanosoma cruzi; test: Trypanosoma cruzi phosphomannomutase and mannose-1-phosphate guanylyltransferase assay; assay type: functional; conditions: 10 µM
[6] = target: T2, Arginase-2, mitochondrial (Homo sapiens) (UniProt P78540); test: in vitro enzyme assay to detect the production of urea directly proportional to the activity of Arginase II; assay type: functional; conditions: 33.3 µM; further: in the data most compounds retested in dose-response had high values
T2 sequence (whole entry): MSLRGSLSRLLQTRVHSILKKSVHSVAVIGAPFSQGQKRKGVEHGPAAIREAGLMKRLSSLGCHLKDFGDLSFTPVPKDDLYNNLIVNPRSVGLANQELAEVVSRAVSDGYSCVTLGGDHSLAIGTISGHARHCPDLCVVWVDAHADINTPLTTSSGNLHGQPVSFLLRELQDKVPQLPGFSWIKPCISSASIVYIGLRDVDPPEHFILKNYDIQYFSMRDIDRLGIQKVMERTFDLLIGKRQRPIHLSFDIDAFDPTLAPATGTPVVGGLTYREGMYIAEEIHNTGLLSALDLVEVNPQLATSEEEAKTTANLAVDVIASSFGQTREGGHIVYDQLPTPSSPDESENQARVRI

[7] = target: T3, Proteasome subunit beta (Trypanosoma cruzi) (UniProt O96673); test: Trypanosoma cruzi proteasome chymotrypsin-like activity (TcProtChymo) assay.; further: in the data most compounds retested in dose-response had high values; assay type: functional; conditions: 9.37 µM
T3 sequence (whole entry): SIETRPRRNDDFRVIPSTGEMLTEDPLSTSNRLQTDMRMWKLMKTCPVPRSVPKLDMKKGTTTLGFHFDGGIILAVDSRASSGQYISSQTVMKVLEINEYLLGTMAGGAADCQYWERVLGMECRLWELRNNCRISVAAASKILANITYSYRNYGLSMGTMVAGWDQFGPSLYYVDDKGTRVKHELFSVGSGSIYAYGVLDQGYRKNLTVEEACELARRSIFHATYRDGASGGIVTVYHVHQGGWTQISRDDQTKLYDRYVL

[8] = species on record: Homo sapiens; test: To identify inhibition of the IFN signalling (Jak-Stat) pathway via expression of an eGFP reporter gene under the control of an IFN-stimulated response element (ISRE) containing MxA promoter.; assay type: functional; conditions: 30 µM
[9] = target: T4, Tyrosyl-tRNA synthetase, putative (Trypanosoma cruzi (strain CL Brener)) (UniProt Q4DSP6); test: Trypanosoma cruzi tyrosyl tRNA synthetase (TcYRS) _High Tyrosine SOP; assay type: functional; conditions: 30 µM; further: in the data most compounds retested in dose-response had high values
T4 sequence (whole entry): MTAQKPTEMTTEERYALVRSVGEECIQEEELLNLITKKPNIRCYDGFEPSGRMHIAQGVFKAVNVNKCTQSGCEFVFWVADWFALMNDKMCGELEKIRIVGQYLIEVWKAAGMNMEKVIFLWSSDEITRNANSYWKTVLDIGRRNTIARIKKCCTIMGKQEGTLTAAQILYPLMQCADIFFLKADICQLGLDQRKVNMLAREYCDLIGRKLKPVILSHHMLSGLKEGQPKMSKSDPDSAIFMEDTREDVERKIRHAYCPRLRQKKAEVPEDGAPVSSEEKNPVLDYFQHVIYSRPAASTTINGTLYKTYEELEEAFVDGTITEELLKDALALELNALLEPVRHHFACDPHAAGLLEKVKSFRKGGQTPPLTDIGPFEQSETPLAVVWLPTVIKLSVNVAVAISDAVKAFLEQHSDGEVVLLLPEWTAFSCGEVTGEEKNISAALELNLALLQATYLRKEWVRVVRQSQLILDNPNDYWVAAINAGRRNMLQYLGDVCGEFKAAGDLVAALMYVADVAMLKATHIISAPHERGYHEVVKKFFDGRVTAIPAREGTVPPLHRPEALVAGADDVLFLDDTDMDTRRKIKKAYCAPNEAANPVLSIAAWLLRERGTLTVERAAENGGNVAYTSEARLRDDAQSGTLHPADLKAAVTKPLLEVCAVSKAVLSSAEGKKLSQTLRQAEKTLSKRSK

[10] = target: T4, Tyrosyl-tRNA synthetase, putative (Trypanosoma cruzi (strain CL Brener)); test: Trypanosoma cruzi tyrosyl tRNA synthetase (TcYRS) SOP; assay type: functional; conditions: 30 µM
[11] = target: Chromo domain-containing protein 1 (Saccharomyces cerevisiae (strain ATCC 204508 / S288c) (Baker's yeast)) (UniProt P32657); test: ScCHD-1 Enzyme Inhibition Assay; assay type: functional; conditions: 30 µM; further: in the data most compounds retested in dose-response had high values
Sequence of Chromo domain-containing protein 1 (Saccharomyces cerevisiae (strain ATCC 204508 / S288c) (Baker's yeast)) (P32657 whole entry, the tested form may be a part): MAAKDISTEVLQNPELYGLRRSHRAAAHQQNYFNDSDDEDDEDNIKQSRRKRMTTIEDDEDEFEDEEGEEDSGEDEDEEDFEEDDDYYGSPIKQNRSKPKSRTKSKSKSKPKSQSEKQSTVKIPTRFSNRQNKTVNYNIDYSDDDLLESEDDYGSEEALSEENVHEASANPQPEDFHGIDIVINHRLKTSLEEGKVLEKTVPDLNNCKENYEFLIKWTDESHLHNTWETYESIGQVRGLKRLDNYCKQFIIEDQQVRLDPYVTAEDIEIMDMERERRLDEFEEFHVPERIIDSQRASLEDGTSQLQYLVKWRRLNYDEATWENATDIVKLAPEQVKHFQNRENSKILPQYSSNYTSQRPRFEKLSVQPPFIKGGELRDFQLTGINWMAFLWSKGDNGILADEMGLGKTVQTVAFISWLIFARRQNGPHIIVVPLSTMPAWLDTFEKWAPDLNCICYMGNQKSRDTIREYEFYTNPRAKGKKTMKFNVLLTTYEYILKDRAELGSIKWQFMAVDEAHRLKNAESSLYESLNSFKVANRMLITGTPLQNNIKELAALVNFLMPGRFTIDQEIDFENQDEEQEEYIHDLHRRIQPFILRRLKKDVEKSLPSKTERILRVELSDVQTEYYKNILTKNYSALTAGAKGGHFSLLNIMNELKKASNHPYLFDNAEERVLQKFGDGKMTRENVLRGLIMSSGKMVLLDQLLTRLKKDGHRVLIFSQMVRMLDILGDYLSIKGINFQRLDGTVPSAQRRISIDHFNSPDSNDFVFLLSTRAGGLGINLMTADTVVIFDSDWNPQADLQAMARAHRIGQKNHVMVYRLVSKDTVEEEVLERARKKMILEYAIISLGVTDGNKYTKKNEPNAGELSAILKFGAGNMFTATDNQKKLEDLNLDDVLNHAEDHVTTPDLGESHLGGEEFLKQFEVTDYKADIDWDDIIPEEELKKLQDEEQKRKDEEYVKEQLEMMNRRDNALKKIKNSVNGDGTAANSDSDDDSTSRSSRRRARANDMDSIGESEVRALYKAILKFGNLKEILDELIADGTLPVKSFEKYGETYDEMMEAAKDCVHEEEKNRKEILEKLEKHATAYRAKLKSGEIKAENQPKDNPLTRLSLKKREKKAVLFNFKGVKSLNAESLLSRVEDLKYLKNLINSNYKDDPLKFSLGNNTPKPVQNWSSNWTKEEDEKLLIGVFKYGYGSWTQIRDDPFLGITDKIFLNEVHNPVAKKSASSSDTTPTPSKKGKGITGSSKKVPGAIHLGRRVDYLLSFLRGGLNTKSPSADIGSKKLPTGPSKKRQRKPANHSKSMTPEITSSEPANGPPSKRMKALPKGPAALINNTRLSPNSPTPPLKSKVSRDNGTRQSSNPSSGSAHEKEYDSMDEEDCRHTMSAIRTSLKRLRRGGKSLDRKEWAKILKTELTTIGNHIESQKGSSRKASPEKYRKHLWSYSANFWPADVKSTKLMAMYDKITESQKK

Sequence of Protein translocase subunit SecA (Escherichia coli (strain K12)) (P10408 whole entry): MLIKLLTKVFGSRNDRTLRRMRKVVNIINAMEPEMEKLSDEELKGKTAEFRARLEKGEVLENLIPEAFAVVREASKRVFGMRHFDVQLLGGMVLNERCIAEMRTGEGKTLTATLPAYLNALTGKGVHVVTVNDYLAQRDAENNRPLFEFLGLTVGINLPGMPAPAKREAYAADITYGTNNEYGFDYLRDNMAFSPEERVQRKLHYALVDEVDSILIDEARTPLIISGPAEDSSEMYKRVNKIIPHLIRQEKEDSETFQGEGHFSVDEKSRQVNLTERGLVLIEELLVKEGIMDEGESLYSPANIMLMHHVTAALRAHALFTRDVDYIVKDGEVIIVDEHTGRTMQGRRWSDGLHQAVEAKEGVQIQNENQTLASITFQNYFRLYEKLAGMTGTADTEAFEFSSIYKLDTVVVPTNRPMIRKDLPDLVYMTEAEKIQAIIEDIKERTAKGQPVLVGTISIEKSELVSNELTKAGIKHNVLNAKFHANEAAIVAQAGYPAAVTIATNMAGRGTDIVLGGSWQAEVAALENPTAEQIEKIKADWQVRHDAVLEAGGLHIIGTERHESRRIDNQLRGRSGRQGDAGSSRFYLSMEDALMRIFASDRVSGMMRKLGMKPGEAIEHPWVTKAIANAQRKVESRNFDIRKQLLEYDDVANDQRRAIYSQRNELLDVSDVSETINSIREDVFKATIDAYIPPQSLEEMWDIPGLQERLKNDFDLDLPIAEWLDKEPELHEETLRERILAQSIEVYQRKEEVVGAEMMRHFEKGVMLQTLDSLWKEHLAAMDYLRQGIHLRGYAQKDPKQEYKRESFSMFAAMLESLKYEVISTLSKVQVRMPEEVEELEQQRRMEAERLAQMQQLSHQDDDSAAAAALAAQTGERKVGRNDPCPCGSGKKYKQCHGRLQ

| Compound | Percent Effect [1] | Percent Effect [2] | Percent Effect [3] | Percent Effect [4] | Percent Effect [5] | Percent Effect [6] | Percent Effect [7] | Percent Effect [8] | Percent Effect [9] | Percent Effect [10] | Percent Effect [11] |
| --- | --- | --- | --- | --- | --- | --- | --- | --- | --- | --- | --- |
| O=C(c1cccc(OC2CCCC2)c1)N1CCCC(n2cncn2)C1 (stereo unspecified) | -4.01% | 5.41% | 12.1% | 4.98% | 5.57% | -5.61% | -3.06% | 21.5% | 7.39% | 13.6% | -11.7% |
| Cn1cnnc1S(=O)(=O)C1CCN(S(=O)(=O)c2ccc(F)c(Cl)c2)CC1 | -0.452% | -5.48% | 9.53% | -2.11% | -1.37% | 1.36% | 7.1% | 8.21% | -1.07% | 0% | -1.74% |
| CC(C)(C)c1noc(CN2CCCN(Cc3cccs3)CC2)n1 | -4.7% | 10.4% | 2.92% | -6.09% | -3.75% | 0.356% | 1.69% | 30% | 6.8% | 12.2% | -5.35% |
| CC(=O)NCC(=O)N1CCOC2(CCCN(c3cccnc3)C2)C1 (stereo unspecified) | -5.02% | 2.7% | -2.24% | 1.82% | -6.05% | 0.833% | 15.3% | 7.03% | 8.91% | 6.1% | -2.32% |
| NS(=O)(=O)CCNC(=O)c1ccc(-c2ccc(F)cc2)cc1F | -4.5% | 5.2% | 1.86% | 3.08% | -1.08% | 8.28% | 24.5% | 19.2% | -10.8% | 1.24% | -1.11% |
| CCOc1ccccc1-c1noc(CN(C)Cc2cnn(C)c2)n1 | 1.46% | 8.11% | -5.04% | 7.46% | -2.12% | -4.76% | 11.9% | 4.5% | 4.76% | 9.76% | -1.75% |
| CCN1C[C@@H]2[C@@H](OC)CCN(S(=O)(=O)c3ccccc3F)[C@@H]2C1 | -2.71% | 5.33% | 11.3% | 0.304% | -2.56% | 4.43% | 0.793% | 4.67% | -1.06% | 3.85% | -0.244% |
| Cn1nnc2c1CCN(Cc1ccccc1)C2COCC1CC1 (stereo unspecified) | -1.15% | 2.67% | -10.3% | -0.164% | 3.15% | 2.1% | 5.9% | 8.15% | 14.9% | 24.4% | -11.1% |
| CN(CC1COc2ccccc2O1)C(=O)NCCCn1cncn1 (stereo unspecified) | -0.909% | 18.4% | 0.582% | 5.7% | 2.63% | 2.3% | 6.52% | 8.47% | 6.37% | 24.4% | -11.6% |
| O=C(NCC1CCOC1)N1CCN(Cc2ccc3c(c2)CCO3)CC1 (stereo unspecified) | -2.3% | 15.8% | -4.31% | -5.79% | 2.33% | -5.4% | 4.99% | -17.4% | 9.36% | 23.5% | -7.08% |
| Cc1nc(C(C)(C)NC(=O)Nc2cccc(C#N)c2)no1 | -4.07% | 5.48% | 3.16% | 8.84% | 8.81% | -0.455% | 15.1% | 3.14% | 5.38% | 15% | -4.58% |
| Cc1cc(-c2cnc(NC3CCCC3)nc2-c2ccoc2C)on1 | -2.76% | 14.9% | 65.2% | 4.01% | 0.395% | -0.696% | 5.77% | 14.7% | 6.45% | 3.9% | -16% |
| CCOc1ncccc1NC(=O)c1cc(C)c(C)s1 | -7.94% | 1.39% | 3.33% | -1.86% | -2.82% | -2.21% | 11.1% | 11.6% | -3.16% | 2.56% | -0.429% |
| Cc1ncc(CNC(=O)N(C)C2CCN(c3ccccc3)C2=O)s1 (stereo unspecified) | -4.68% | 5.26% | 1.78% | -2.39% | -4.51% | 3.45% | 4.51% | 15.1% | 2.45% | 0% | -3.16% |
| CC(C)SCC(=O)N1CCc2c(nc(N(C)C)nc2N(C)C)C1 | -5.05% | 13.3% | -4.26% | 19.7% | 6.52% | 5.73% | 13.8% | 10.8% | 2.73% | 8.64% | -8.15% |
| CCN(CC(=O)NC)C(=O)Cc1nc(-c2ccco2)oc1C | -8.15% | 5.33% | -6.53% | 3.51% | 0.876% | 5.73% | 16.9% | 10.7% | 8.2% | 13.6% | -5.99% |
